In PubChem BioAssay (Tox21):
Results filed as inconclusive are left out. Active and inactive are the calls of the source. Unless noted, the call rests on the fitted dose curve; in most records, active means well fitted curve in the direction sought with a large enough effect in the repeat runs; inconclusive means weak or mixed curves; inactive means no such curve, though single readings can be large; an effect the other way counts as inactive or inconclusive.

Key:
[1] = A CellTox Green Cytotoxicity Assay to monitor cytotoxicity in HEK293 cells - 32 hour (AID 1224881); further: nearly all actives have a fitted effect of over 40% in size
How it was run: (§1)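 Fluorescence from a DNA-binding dye excluded by viable cells was measured repeatedly in the same HEK293 wells (600 cells/well) during continuous compound exposure at 37 C. Each assay gives one read point: 0, 8, 16, 24, 32 or 40 h.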

[2] = A CellTox Green Cytotoxicity Assay to monitor cytotoxicity in HepG2 cells - 0 hour (AID 1224882); further: nearly all actives have a fitted effect of over 35% in size
How it was run: (§2)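 Real-time cytotoxicity: fluorescence of a cell-impermeant cyanine dye binding DNA of dead HepG2 cells, measured repeatedly (0–40 h) during compound exposure at 37 C. Cells seeded 600/well with reagent, dosed after 5 h.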

[3] = A CellTox Green Cytotoxicity Assay to monitor cytotoxicity in HepG2 cells - 32 hour (AID 1224883); further: nearly all actives have a fitted effect of over 50% in size
How it was run: as §2

[4] = A CellTox Green Cytotoxicity Assay to monitor cytotoxicity in HEK293 cells - 8 hour (AID 1224884); further: nearly all actives have a fitted effect of over 35% in size
How it was run: as §1

[5] = qHTS RealTime-Glo MT Cell Viability Assay in HepG2 cells - 16 hour (AID 1224885); further: nearly all actives have a fitted effect of over 50% in size
How it was run: (§3)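 Tox21 10K library screened in qHTS format on HepG2 cells carrying RealTime-Glo reagents. Compounds were added after a 5 h preincubation, and the luminescent signal from continuous culture was measured repeatedly during 40 h treatment.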

[6] = qHTS RealTime-Glo MT Cell Viability Assay in HEK293 cells - 24 hour (AID 1224886); further: top concentration of the series differs between compounds; nearly all actives have a fitted effect of over 50% in size
How it was run: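 Luminescence generated by NanoLuc from substrate produced by living HEK293 cells served as the viability signal. Each value reflects the reading at its stated time point during continuous 40 h compound exposure at 37 C.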

[7] = qHTS RealTime-Glo MT Cell Viability Assay in HEK293 cells - 8 hour (AID 1224887); further: top concentration of the series differs between compounds; nearly all actives have a fitted effect of over 50% in size
How it was run: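 Luminescence, which tracks viable cell number through reduction of the prosubstrate to a NanoLuc substrate, was read over continuous 37 C culture. Cells (600/well) were premixed with reagent and rested 5 h before 23 nL of compound in DMSO was pinned.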

[8] = A CellTox Green Cytotoxicity Assay to monitor cytotoxicity in HEK293 cells - 16 hour (AID 1224888); further: nearly all actives have a fitted effect of over 35% in size
How it was run: as §1

[9] = qHTS RealTime-Glo MT Cell Viability Assay in HepG2 cells - 0 hour (AID 1224889); further: nearly all actives have a fitted effect of over 50% in size
How it was run: as §3

[10] = A CellTox Green Cytotoxicity Assay to monitor cytotoxicity in HepG2 cells - 8 hour (AID 1224890); further: nearly all actives have a fitted effect of over 45% in size
How it was run: as §2

[11] = qHTS assay to identify small molecule antagonists of the estrogen receptor alpha (ER-alpha) signaling pathway using the BG1 cell line in the presence of 0.1 nM 17-beta-estradiol - cell viability counter screen (AID 1259241); further: nearly all actives have a fitted effect of over 40% in size
How it was run: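 Live-cell protease activity (CellTiter-Fluor fluorescence, 30 min) was read in the same wells after VM7Luc4E2 cells had been exposed to compounds with 0.1 nM 17beta-estradiol for 22 hr at 37C.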

[12] = target: Androgen receptor (Homo sapiens) (UniProt P10275); experiment: qHTS assay to identify small molecule antagonists of the androgen receptor (AR) signaling pathway using the MDA cell line in the presence of 0.5 nM R1881 (AID 1259243); further: nearly all actives have a fitted effect of over 50% in size
Androgen receptor (Homo sapiens), sequence (P10275 whole entry, looked up): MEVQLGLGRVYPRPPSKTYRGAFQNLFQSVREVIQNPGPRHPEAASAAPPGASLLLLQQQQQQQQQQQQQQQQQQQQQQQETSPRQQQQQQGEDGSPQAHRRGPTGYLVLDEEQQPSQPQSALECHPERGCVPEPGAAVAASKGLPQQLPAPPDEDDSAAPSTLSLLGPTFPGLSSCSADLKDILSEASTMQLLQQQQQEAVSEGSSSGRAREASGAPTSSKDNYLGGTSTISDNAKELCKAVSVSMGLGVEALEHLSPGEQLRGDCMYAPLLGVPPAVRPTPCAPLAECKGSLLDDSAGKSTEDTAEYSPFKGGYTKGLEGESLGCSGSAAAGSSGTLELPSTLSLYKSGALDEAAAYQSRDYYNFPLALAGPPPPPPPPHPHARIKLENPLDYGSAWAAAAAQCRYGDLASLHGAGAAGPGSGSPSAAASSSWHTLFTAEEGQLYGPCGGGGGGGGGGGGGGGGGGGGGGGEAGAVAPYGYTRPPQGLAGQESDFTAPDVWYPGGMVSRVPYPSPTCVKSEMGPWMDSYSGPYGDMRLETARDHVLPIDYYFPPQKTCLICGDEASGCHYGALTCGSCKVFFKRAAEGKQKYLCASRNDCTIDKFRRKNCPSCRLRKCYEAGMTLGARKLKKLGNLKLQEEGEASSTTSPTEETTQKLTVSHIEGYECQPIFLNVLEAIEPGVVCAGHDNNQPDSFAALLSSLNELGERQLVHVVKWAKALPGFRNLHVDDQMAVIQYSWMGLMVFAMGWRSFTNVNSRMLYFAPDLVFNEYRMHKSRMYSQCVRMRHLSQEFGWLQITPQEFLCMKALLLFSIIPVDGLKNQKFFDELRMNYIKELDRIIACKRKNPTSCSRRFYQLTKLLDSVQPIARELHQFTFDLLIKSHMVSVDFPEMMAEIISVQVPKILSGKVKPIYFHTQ
How it was run: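 Luminescent reporter readout (ONE-Glo, 30 min, room temperature) after 16 hr co-treatment of MDA-kb2 cells with test compounds and 0.5 nM R1881 final, at 37C without CO2. The MMTV-driven luciferase responds to both AR and GR.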

[13] = qHTS assay to identify small molecule agonists of the sonic hedgehog signaling (Shh) pathway - cell viability counter screen (AID 1259366); further: nearly all actives have a fitted effect of over 50% in size
How it was run: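 CellTiter-Fluor fluorescence read-out, 1 hr at 37C, added after 23hr compound exposure. Cells: 3T3 Gli1-Luc, an NIH/3T3 clone with stably integrated Gli1-Luc reporter, plated 4hr before compound.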

[14] = qHTS assay to identify small molecule antagonists of the sonic hedgehog signaling (Shh) pathway - cell viability counter screen (AID 1259367); further: nearly all actives have a fitted effect of over 55% in size
How it was run: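 Viability was read by CellTiter-Fluor fluorescence in the same wells, reagent added 23 hr into compound treatment and incubated 1 hr at 37C. The 3T3 Gli1-Luc reporter cells (2,000/well) received conditioned medium after compound and ran 24 hr.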

[15] = qHTS assay to identify small molecule agonists of the sonic hedgehog signaling (Shh) pathway (AID 1259368; calls by dose curve;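 further: NIH/3T3-derived 3T3Gli1-Luc cells carrying a stable Gli1-driven firefly luciferase reporter; series mostly up to about 92 µM; nearly all actives have a fitted effect of over 15% in size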)
How it was run: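 Luminescence was read after 30 min at room temperature with luciferase reagent. Before that, 3T3Gli1-Luc cells (NIH/3T3 clone, stable Gli1-Luc reporter; 2,000/well) were exposed to compounds for 24 hr at 37C, 5% CO2, compounds being added 4 hr post-plating.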

[16] = qHTS assay to identify small molecule antagonists of the androgen receptor (AR) signaling pathway using the MDA cell line in the presence of 0.5 nM R1881 - cell viability counter screen (AID 1259242); further: nearly all actives have a fitted effect of over 45% in size
How it was run: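 Live-cell protease activity was measured by CellTiter-Fluor fluorescence after 30 min. Before that, MDA-kb2 MMTV-luciferase cells had 16 hr at 37C without CO2, exposed to test compounds and 0.5 nM R1881 final.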

[17] = qHTS assay to identify small molecule phospholipidosis (PLD) inducers (AID 1259344; active means well fitted curve in the direction sought with a large enough effect; an effect the other way counts as inactive or inconclusive)
How it was run: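 Phospholipid accumulation was scored by imaging: fixed, Hoechst-counterstained HepG2 cells stained with LipidTOX Red after 24 h compound exposure at 37 C. Read-outs were pit count and pit intensity per well or per cell, with amiodarone and DMSO controls.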

[18] = qHTS assay to identify small molecule HDAC inhibitors (AID 1259364); further: top concentration of the series differs between compounds; nearly all actives have a fitted effect of over 45% in size
How it was run: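 Luminescence read after 30 min room-temperature HDAC-Glo incubation measures cellular class I/II HDAC activity. Compounds were applied for 2 hr at 37 C to HCT-116 wild-type cells seeded the day before.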

[19] = qHTS assay to identify small molecule HDAC inhibitors - cell viability counter screen (AID 1259365)
How it was run: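 HCT-116 (wild type), 1,500 cells/well, overnight 37C/5% CO2; compound in DMSO 2hr; CellTiter-Glo 30min RT; luminescence read.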

[20] = target: Estrogen receptor (Homo sapiens) (UniProt P03372); experiment: qHTS assay to identify small molecule antagonists of the estrogen receptor alpha (ER-alpha) signaling pathway using the BG1 cell line in the presence of 0.1 nM 17-beta-estradiol (AID 1259244); further: nearly all actives have a fitted effect of over 50% in size
Estrogen receptor (Homo sapiens), sequence (P03372 whole entry, looked up): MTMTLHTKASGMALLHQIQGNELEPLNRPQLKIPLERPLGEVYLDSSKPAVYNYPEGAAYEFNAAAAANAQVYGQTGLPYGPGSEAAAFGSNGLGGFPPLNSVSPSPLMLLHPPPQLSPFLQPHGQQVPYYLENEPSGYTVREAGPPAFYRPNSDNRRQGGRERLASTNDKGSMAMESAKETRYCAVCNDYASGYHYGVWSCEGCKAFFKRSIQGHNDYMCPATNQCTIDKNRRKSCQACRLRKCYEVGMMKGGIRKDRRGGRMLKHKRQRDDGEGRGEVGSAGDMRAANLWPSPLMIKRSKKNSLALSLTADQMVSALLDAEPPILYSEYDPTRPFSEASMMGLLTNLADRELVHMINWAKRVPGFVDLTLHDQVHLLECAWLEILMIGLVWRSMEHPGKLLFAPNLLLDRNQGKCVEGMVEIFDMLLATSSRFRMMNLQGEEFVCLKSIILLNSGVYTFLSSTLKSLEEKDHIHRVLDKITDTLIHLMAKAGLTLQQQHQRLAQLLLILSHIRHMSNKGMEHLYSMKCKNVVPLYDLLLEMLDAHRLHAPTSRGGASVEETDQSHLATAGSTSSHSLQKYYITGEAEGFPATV
How it was run: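 Luciferase luminescence (ONE-Glo, 30 min at room temperature) was read after 22 hr at 37C exposure to compounds plus 17beta-estradiol at 0.1 nM final. Cells were VM7Luc4E2 with endogenous ER-alpha and an ERE-driven luciferase, pre-cultured 5 days in hormone-depleted medium.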

Measured: Potency

CCOC(=O)C1(c2ccccc2)CCN(CCc2ccc(N)cc2)CC1
not listed: [16] | [17] | [18] | [19] | [20]
inactive: all other assays above

CC(=O)Nc1cc([As](=O)(O)O)ccc1O
not listed: [12] | [13] | [20]
inactive: all other assays above

Cc1cc(C)nc(Nc2ccccc2)n1
not listed: [12] | [17] | [18]
inactive: all other assays above

O=C1OC(=O)C2C1C1(Cl)C(Cl)=C(Cl)C2(Cl)C1(Cl)Cl (configuration not stated)
not listed: [12] | [13] | [15] | [17]
inactive: all other assays above

Nc1cnn(-c2ccccc2)c(=O)c1Cl
not listed: [12] | [13] | [17]
inactive: all other assays above

CSc1ccc(C(=O)C(C)(C)N2CCOCC2)cc1
not listed: [12] | [17] | [20]
inactive: all other assays above

CC(C)NCC(O)c1ccc(N)c(C#N)c1 (configuration not stated)
not listed: [12] | [14] | [16]
inactive: all other assays above

N#CC(Cl)(Cl)Cl
not listed: [14] | [17]
inactive: all other assays above

CNNC
not listed: [12] | [14] | [17]
inactive: all other assays above

COP(N)(=S)Oc1ccccc1C(=O)OC(C)C (configuration not stated)
not listed: [15] | [17] | [20]
inactive: all other assays above

BrCCCCCCBr
not listed: [12] | [17]
inactive: all other assays above

CCC(=O)c1ccccc1
not listed: [15] | [16] | [17] | [20]
inactive: all other assays above

COC(=O)COc1ccc(Cl)cc1Cl
not listed: [12] | [14] | [17] | [20]
inactive: all other assays above

O=C1CN=C(c2ccccc2)c2cc([N+](=O)[O-])ccc2N1
not listed: [12] | [14] | [15] | [18] | [19]
inactive: all other assays above

N#CCCC#N
not listed: [12] | [15] | [17] | [19]
inactive: all other assays above

CC(CCc1ccccc1)NC(C)C(O)c1ccc(O)cc1 (configuration not stated)
not listed: [12] | [14]
inactive: all other assays above
